Measured values published in PMC5540273 (PLoS ONE, 2017).

What was measured:
Conditions in all cases: concentration: 1 μM,replicates: in singlicate; n = 1
TNNI3K = test system: TNNI3K
TRKA = test system: T1, TRKA
T1 construct: gene NTRK1

TRKB = test system: TRKB
TRKC = test system: T2, TRKC
T2 construct: gene NTRK3

TRPM6 = test system: TRPM6
TSSK1B = test system: TSSK1B
TSSK3 = test system: TSSK3
TTK = test system: TTK
TXK = test system: TXK
[1] = test system: TYK2(JH1domain-catalytic)
[2] = test system: TYK2(JH2domain-pseudokinase)
TYRO3 = test system: TYRO3
ULK1 = test system: ULK1
ULK2 = test system: ULK2
ULK3 = test system: ULK3
VEGFR2 = test system: T3, VEGFR2
T3 construct: gene KDR

VPS34 = test system: T4, VPS34
T4 construct: gene PIK3C3

VRK2 = test system: VRK2
WEE1 = test system: WEE1
WEE2 = test system: WEE2
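Also: KINOMEscan kinase panel screen.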

Compound | %Inh (TNNI3K) | %Inh (TRKA) | %Inh (TRKB) | %Inh (TRKC) | %Inh (TRPM6) | %Inh (TSSK1B) | %Inh (TSSK3) | %Inh (TTK) | %Inh (TXK) | %Inh [1] | %Inh [2] | %Inh (TYRO3) | %Inh (ULK1) | %Inh (ULK2) | %Inh (ULK3) | %Inh (VEGFR2) | %Inh (VPS34) | %Inh (VRK2) | %Inh (WEE1) | %Inh (WEE2)
CC(C)N1C(=O)Cc2cc(Nc3ncc(C(F)(F)F)c(NCc4cccc(S(C)(=O)=O)c4)n3)ccc21 | 0% | 96.7% | 84% | 62% | 4% | 0% | 0% | 99.1% | 0% | 92.2% | 29% | 0% | 60% | 54% | 59% | 74% | 55% | 39% | 38% | 7%
Cc1occc1-c1nc(N)c(OC[C@@H](N)Cc2c[nH]c3ccccc23)cc1-c1cc2c(C)n[nH]c2cn1 [GSK1660450] | 20% | 3% | 0% | 0% | 22% | 20% | 5% | 32% | 43% | 3% | 0% | 0% | 33% | 22% | 11% | 0% | 18% | 90.1% | 0% | 15%
CN(C)CC(O)COc1ccc(Nc2nccc(-c3cnn4nc(N5CCOCC5)ccc34)n2)cc1 (centres unmarked) [GW767488] | 0% | 81% | 31% | 45% | 33% | 5% | 65% | 57% | 3% | 66% | 97.3% | 10% | 98.8% | 96.3% | 61% | 20% | 95.4% | 0% | 8% | 0%
CC(C)Nc1cc(-c2ccc3c(N)n[nH]c3c2)nc(N)n1 [GSK2221681] | 0% | 0% | 0% | 0% | 13% | 1% | 58% | 24% | 0% | 0% | 8% | 0% | 76% | 22% | 9% | 4% | 0% | 0% | 8% | 0%
Cc1ccc(-n2nc(C(C)(C)C)cc2NC(=O)Nc2ccc(OCCN3CCOCC3)c3ccccc23)cc1 [GW839464] | 0% | 32% | 70% |  | 0% | 10% | 0% | 31% | 13% | 0% | 0% | 37% | 0% | 0% | 0% | 37% | 21% | 0% | 0% | 14%
Cl.Cl.Nc1nc(-c2ccc3c(N)n[nH]c3c2)cc(N2CCCC(NC(=O)c3ccccc3)C2)n1 (centres unmarked) [GSK2286775] | 0% | 0% | 0% | 0% | 46% | 13% | 10% | 0% | 100% | 0% | 38% | 0% | 11% | 2% | 36% | 9% | 0% | 0% | 18% | 0%
CNC(=O)c1ccccc1Sc1ccc2c(/C=C/c3ccccn3)n[nH]c2c1 | 0% | 77% | 15% | 0% | 0% | 0% | 1% | 0% | 0% | 0% | 0% | 0% | 20% | 58% |  | 99.9% | 3% | 0% | 0% | 
Cc1n[nH]c2ccc(-c3cc(OC[C@@H](N)Cc4ccccc4)cnc3-c3ccoc3)cc12.O=C(O)C(F)(F)F.O=C(O)C(F)(F)F [GSK507358] | 0% | 0% | 0% | 15% | 0% | 0% | 6% | 0% | 0% | 7% | 19% | 0% | 0% | 8% | 22% | 0% | 0% | 33% | 35% | 15%
C[C@@H]1CCN(C(=O)CC#N)C[C@@H]1N(C)c1ncnc2[nH]ccc12 | 0% | 0% | 0% | 0% | 0% | 0% | 0% | 0% | 1% |  |  | 0% | 0% | 0% | 0% | 0% | 0% | 0% | 0% | 2%
Cc1cc(C(=O)Nc2ccc(Oc3ccc4nc(NC(=O)C5CC5)cn4n3)cc2)nn1-c1ccccc1 | 14% | 100% | 64% | 12% | 0% | 0% | 0% | 26% | 22% | 15% | 0% | 37% | 0% | 0% | 0% |  | 0% | 0% | 15% | 7%
